According to PubChem BioAssay AID1159580 (chemical genetic matrix, 2015):
Among all 5,500 compounds or so, about 2,000 (36%) were called active. Not shown: some 18% with an inconclusive outcome. Rule as the data show it: active = normalized growth mostly below about 0.91 (no sharp cut-off); inconclusive = no clear call, values can overlap the other calls; inactive = mostly above about 0.92. Some of the results follow.

Test: chemical genetic growth profiling, strain panel (AID 1159580);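 also: tested at 20 µM; growth read once vehicle control cultures reached saturation at 30 °C; 1 = growth at the plate median or of vehicle wells; lower values mean less growth of the strain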
Details: growth OD

Measured: normalized growth

O=C1C=CC2=C3c4cc(O)c(O)cc4C[C@@]3(O)COC2=C1
inactive: S. cerevisiae deletion strains, locus YJR066W, strain TOR1, active compounds read low 0.935 | S. cerevisiae deletion strains, locus YKL009W, strain mrt4, active compounds read low 1.01 | S. cerevisiae deletion strains, locus YKL068W, active compounds read low 1.01 | S. cerevisiae deletion strains, locus YKL085W, strain MDH1 (second series), active compounds read low 1.01 | S. cerevisiae deletion strains, locus YKL085W, strain MDH1, active compounds read low 1.01 | S. cerevisiae deletion strains, locus YKL160W, strain elf1, active compounds read low 0.953 | S. cerevisiae deletion strains, locus YKR001C, strain vps1, active compounds read low 1.02 | S. cerevisiae deletion strains, locus YKR026C, strain gcn3, active compounds read low 0.983 | S. cerevisiae deletion strains, locus YKR091W, strain srl3, active compounds read low 0.97 | S. cerevisiae deletion strains, locus YLL001W, strain dnm1, active compounds read low 0.976 | S. cerevisiae deletion strains, locus YLL026W, active compounds read low 0.986 | S. cerevisiae deletion strains, locus YLL041C, strain sdh2, active compounds read low 0.976 | S. cerevisiae deletion strains, locus YLR027C, strain aat2, active compounds read low 0.979 | S. cerevisiae deletion strains, locus YLR039C, strain RIC1, active compounds read low 1.07 | S. cerevisiae deletion strains, locus YLR058C, strain SHM2, active compounds read low 0.997 | S. cerevisiae deletion strains, locus YLR102C, strain apc9, active compounds read low 0.992 | S. cerevisiae deletion strains, locus YLR113W, strain HOG1, active compounds read low 1.08 | S. cerevisiae deletion strains, locus YLR221C, strain rsa3, active compounds read low 0.991 | S. cerevisiae deletion strains, locus YLR258W, strain gsy2, active compounds read low 0.971 | S. cerevisiae deletion strains, locus YLR262C, strain YPT6 (second series), active compounds read low 0.976 | S. cerevisiae deletion strains, locus YLR262C, strain YPT6, active compounds read low 1.08 | S. cerevisiae deletion strains, locus YLR268W, strain sec22, active compounds read low 1.03 | S. cerevisiae deletion strains, locus YLR320W, strain mms22, active compounds read low 0.995 | S. cerevisiae deletion strains, locus YLR342W, strain FKS1, active compounds read low 0.985 | S. cerevisiae deletion strains, locus YLR357W, strain rsc2, active compounds read low 0.912 | S. cerevisiae deletion strains, locus YLR370C, strain arc18, active compounds read low 0.987 | S. cerevisiae deletion strains, locus YLR371W, strain rom2, active compounds read low 0.989 | S. cerevisiae deletion strains, locus YLR384C, strain iki3, active compounds read low 0.971 | S. cerevisiae deletion strains, locus YLR418C, strain cdc73, active compounds read low 0.991 | S. cerevisiae deletion strains, locus YML016C, strain PPZ1, active compounds read low 0.996 | S. cerevisiae deletion strains, locus YML032C, strain rad52, active compounds read low 1.02 | S. cerevisiae deletion strains, locus YML120C, strain ndi1, active compounds read low 0.983 | S. cerevisiae deletion strains, locus YML124C, strain tub3, active compounds read low 1 | S. cerevisiae deletion strains, locus YMR058W, strain fet3, active compounds read low 0.941 | S. cerevisiae deletion strains, locus YMR078C, strain ctf18, active compounds read low 0.996 | S. cerevisiae deletion strains, locus YMR125W, strain sto1, active compounds read low 0.954 | S. cerevisiae deletion strains, locus YMR129W, active compounds read low 1 | S. cerevisiae deletion strains, locus YMR205C, strain PFK2, active compounds read low 0.98 | S. cerevisiae deletion strains, locus YMR223W, strain ubp8, active compounds read low 0.975 | S. cerevisiae deletion strains, locus YMR231W, strain pep5, active compounds read low 0.957 | S. cerevisiae deletion strains, locus YMR307W, strain GAS1, active compounds read low 0.991 | S. cerevisiae deletion strains, locus YNL067W, strain RPL9B, active compounds read low 0.994 | S. cerevisiae deletion strains, locus YNL071W, strain lat1, active compounds read low 0.982 | S. cerevisiae deletion strains, locus YNL128W, strain TEP1, active compounds read low 0.998 | S. cerevisiae deletion strains, locus YNL153C, strain GIM3, active compounds read low 0.963 | S. cerevisiae deletion strains, locus YNL183C, strain NPR1, active compounds read low 0.971 | S. cerevisiae deletion strains, locus YNL209W, strain ssb2, active compounds read low 0.987 | S. cerevisiae deletion strains, locus YNL233W, strain BNI4, active compounds read low 0.992 | S. cerevisiae deletion strains, locus YNL248C, strain rpa49, active compounds read low 0.969 | S. cerevisiae deletion strains, locus YNL250W, strain rad50, active compounds read low 0.954 | S. cerevisiae deletion strains, locus YNL271C, strain bni1, active compounds read low 0.982 | S. cerevisiae deletion strains, locus YNL298W, strain CLA4, active compounds read low 0.996 | S. cerevisiae deletion strains, locus YNL307C, strain MCK1, active compounds read low 1 | S. cerevisiae deletion strains, locus YNL322C, strain KRE1 (second series), active compounds read low 0.971 | S. cerevisiae deletion strains, locus YNL322C, strain KRE1, active compounds read low 1.01 | S. cerevisiae deletion strains, locus YNR049C, strain mso1, active compounds read low 0.977 | S. cerevisiae deletion strains, locus YNR052C, strain pop2, active compounds read low 0.967 | S. cerevisiae deletion strains, locus YOL012C, strain htz1 0.978 | S. cerevisiae deletion strains, locus YOL147C, strain pex11, active compounds read low 0.998 | S. cerevisiae deletion strains, locus YOR001W, strain rrp6, active compounds read low 0.968 | S. cerevisiae deletion strains, locus YOR061W, strain CKA2, active compounds read low 1.01 | S. cerevisiae deletion strains, locus YOR069W, strain VPS5, active compounds read low 0.993 | S. cerevisiae deletion strains, locus YOR070C, strain gyp1, active compounds read low 0.967 | S. cerevisiae deletion strains, locus YOR080W, strain dia2, active compounds read low 0.979 | S. cerevisiae deletion strains, locus YOR083W, strain WHI5, active compounds read low 0.959 | S. cerevisiae deletion strains, locus YOR106W, strain vam3, active compounds read low 0.931 | S. cerevisiae deletion strains, locus YOR136W, strain idh2, active compounds read low 0.998 | S. cerevisiae deletion strains, locus YOR144C, strain elg1, active compounds read low 1.01 | S. cerevisiae deletion strains, locus YOR184W, strain ser1, active compounds read low 1.08 | S. cerevisiae deletion strains, locus YOR231W, strain MKK1, active compounds read low 1.02 | S. cerevisiae deletion strains, locus YOR265W, strain rbl2, active compounds read low 0.986 | S. cerevisiae deletion strains, locus YOR270C, strain vph1, active compounds read low 1.01 | S. cerevisiae deletion strains, locus YOR290C, strain snf2, active compounds read low 0.946 | S. cerevisiae deletion strains, locus YOR316C, strain cot1, active compounds read low 1 | S. cerevisiae deletion strains, locus YPL051W, strain arl3, active compounds read low 0.968 | S. cerevisiae deletion strains, locus YPL055C, strain LGE1, active compounds read low 1.04 | S. cerevisiae deletion strains, locus YPL078C, strain atp4, active compounds read low 0.992 | S. cerevisiae deletion strains, locus YPL106C, strain sse1, active compounds read low 0.944 | S. cerevisiae deletion strains, locus YPL240C, strain hsp82, active compounds read low 0.99 | S. cerevisiae deletion strains, locus YPL241C, strain CIN2, active compounds read low 1.01 | S. cerevisiae deletion strains, locus YPL256C, strain CLN2, active compounds read low 1 | S. cerevisiae deletion strains, locus YPR119W, strain clb2, active compounds read low 0.996 | S. cerevisiae deletion strains, locus YPR141C, strain kar3, active compounds read low 0.993 | S. cerevisiae deletion strains, locus YPR163C, strain tif3, active compounds read low 1 | S. cerevisiae deletion strains, locus YPR167C, strain met16, active compounds read low 0.978 | S. cerevisiae deletion strains, strain wtn01, active compounds read low 1.03 | S. cerevisiae strains, strain wild type, active compounds read low 1.03
